Bioassay records: PubChem BioAssay, SRMLSC
MK inhibit – inhibitors of Streptococcus pneumoniae mevalonate kinase | purified MK, PK/LDH-coupled NADH absorbance 340 nm | inhibition, % at 10 µM | 65,000 compounds, 0.48% hits | AID 555;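 active = ranked among the strongest by inhibition in the single 10 µM screen, a fixed top-ranked set picked for dose follow-up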
Spn PMK inh – inhibitors of Streptococcus pneumoniae phosphomevalonate kinase. purified PMK, PK/LDH-coupled NADH absorbance 340 nm. inhibition, % at 10 µM. 65,000 compounds, 0.49% hits. AID 539;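 active = top-ranked compounds by inhibition in the single 10 µM screen, taking a fixed number of the strongest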
Spn DPM-DC inh – inhibitors of Streptococcus pneumoniae diphosphomevalonate decarboxylase. calls only at 10 µM. 65,000 compounds, 0.49% hits. AID 556. purified DPM-DC, PK/LDH coupled NADH fluorescence;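 active = the 320 compounds with the highest percent inhibition in the single-dose primary screen, excluding strongly autofluorescent ones, cut at about 32% in these data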;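 note: kinetic rate of NADH fluorescence loss reporting ADP formed by the decarboxylase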
NADH coupling – inhibitors of enzymes used to reach an NAD/NADH endpoint; IC50, µM (doses to about 10 µM); AID 774; 65,000 compounds, 0.02% hits; coupled PK/LDH NADH assays, four targets;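 active = single-dose screening hits from any of four coupled enzyme assays that gave an IC50 when retested across doses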;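 note: the DPM-DC format reads NADH fluorescence rather than 340 nm absorbance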
Fluor 339 460 – intrinsic fluorescence of library compounds, ex339/em460 – biochemical, MLSMR library, data from DPM-DC assay, artefact control, profiling panel; fluorescence fold increase at 10 µM; 65,000 compounds, 5.5% hits; AID 709; compound autofluorescence, ex339/em460 nm, NADH buffer; stronger effect = higher value; 1 = no-compound wells, NADH background;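 active = at 10 µM, mean starting fluorescence two-fold or more over control wells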;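 note: signal is the first read of a kinetic run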
A340 absorber – absorbance at 340 nm; compound absorbance at 340 nm, fold over control; fold change at 10 µM; 65,000 tested, under 10 active; AID 708;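 active = at 10 µM dose, initial 340 nm absorbance at least 2 fold that of control wells; inactive = change under 2 fold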;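 note: initial absorbance extrapolated from kinetic A340 decline of NADH oxidation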
Hits are given with their value; n = inactive; x = no result given; + = active, no number. The list is not random: actives were taken first. Their share in the collection is about 6.8%.

SMILES | MK inhibit | Spn PMK inh | Spn DPM-DC inh | NADH coupling | Fluor 339 460 | A340 absorber
O=C1c2ccccc2NC2CCCCC12 (stereo not drawn) | n | n | n | n | n | n
O=C(O)c1cc(NCc2c(F)cccc2Cl)ccc1N1CCOCC1 | n | n | n | n | n | n
Cn1c(/N=C/c2c[nH]c3ccccc23)nc2ccccc21 | n | n | n | n | n | n
CS(=O)(=O)N(CC(=O)Nc1cccnc1)c1ccc2c(c1)OCO2 | n | n | n | n | n | n
C=CCOc1ccccc1C1C2=C(CC(C)(C)CC2=O)Nc2c1c(=O)n(C)c(=O)n2C (stereo not drawn) | n | n | x | n | 3.6 | n
CCCc1cc(=O)oc2cc3occ(C)c3cc12 | n | n | x | n | 2.23 | n
CCN(CC)c1nc(N)c2c(N)nc3c(c2c1C#N)CC(c1ccccc1)O3 (stereo not drawn) | n | n | x | n | 2.1 | n
Cc1ccc2oc(=O)c3cc(C(=O)NCc4ccco4)sc3c2c1 | n | n | x | n | 2 | n
COc1ccc2nc(CC(C)(C)CC(=O)O)c[n+]([O-])c2c1 | n | n | x | n | 2.87 | n
CCOC(=O)CSc1nnc(Cn2nnc(-c3ccccc3)n2)n1C | n | n | n | n | n | n
CCOC(=O)c1[nH]c2ccc(OC)cc2c1NC(=O)C(C)N1CCSCC1 (stereo not drawn) | n | n | x | n | 3.8 | n
CN1CCCN(Cc2ccccc2C(F)(F)F)CC1 | 57 | n | n | n | n | n
COc1ccc(OCC(=O)N2CCN(C(=O)COc3ccc(Br)cc3)CC2)cc1 | n | n | n | n | n | n
Cc1ccc(-c2nnc(SCC(=O)O)n2N)cc1 | n | n | n | n | n | n
Cc1ccc2nc(CCc3nc4ccc(C)cc4o3)oc2c1 | x | n | n | n | n | n
COc1ccc(NC(C)=O)cc1NC(=O)CN1CCN(CC(=O)Nc2ccc(Cl)cc2)CC1 | n | n | n | n | n | n
CC(C)OCCCNc1ncnc2c1[nH]c1ccccc12 | n | n | n | n | 2.6 | n
CC1CCC(N2CCN(S(C)(=O)=O)CC2)CC1 (stereo not drawn) | n | n | n | n | n | n
CCC(=O)Nc1ccc(C(=O)c2ccccc2)cc1 | n | n | n | n | n | n
CCOc1ccccc1C(=O)N1CCCCC1C (stereo not drawn) | n | n | n | n | n | n
Cn1c(=O)[nH]c2cc(Cl)cnc21 | n | n | n | n | n | n
CCNc1nc(C)cc(COC)c1C#N | n | n | x | n | 2.16 | n
CCOc1ccc(-c2cc(C(=O)N3CCN(C)CC3)c3ccccc3n2)cc1 | n | n | x | n | 5.2 | n
COc1ccc(-c2nc(N3CCOCC3)nc3nn4c(C)c(CCC(=O)O)c(C)nc4c23)cc1 | n | n | x | n | 4.99 | n
COC(=O)c1ccc(CSc2ncnc3c2nnn3-c2ccc(OC)cc2)o1 | n | n | n | n | n | n
SMILES | MK inhibit | Spn PMK inh | Spn DPM-DC inh | NADH coupling | Fluor 339 460 | A340 absorber
COc1cc(OC)cc(C(=O)N2CCN(Cc3ccccc3C(F)(F)F)CC2)c1 | 50 | n | n | n | n | n
CCn1c(=N)c(C(=O)NC)cc2c(=O)n3cccc(C)c3nc21 | n | n | x | n | 3.9 | n
Cn1cnnc1SCNC(=O)C(F)(F)F | n | n | n | n | n | n
Cc1ccc(C2NC(=O)c3ccccc3N2)s1 (stereo not drawn) | n | n | x | n | 2.1 | n
COc1ccc(-n2c3c(cc(C(=O)Nc4ccc5c(c4)C(=O)NC5=O)c2=O)C(=O)CCC3)cc1 | n | n | n | n | n | n
Cc1ccc2c(CC(=O)N3CCN(S(=O)(=O)c4ccc5c(c4)OCCO5)CC3)coc2c1 | n | n | n | n | n | n
CCN(CC)c1ccc2cc(C(=O)Nc3ccc(-n4cnnn4)c(OC)c3)c(=O)oc2c1 | n | n | n | n | n | n
O=C(NCc1ccco1)Nc1ccc2nsnc2c1 | n | n | x | n | 2.4 | n
COc1ccc(NC(=O)N(CCN2CCCC2)Cc2cc3cc(OC)c(OC)cc3[nH]c2=O)cc1 | n | n | n | n | 2.1 | n
COc1ccc2[nH]c(C(=O)O)c(CCC(=O)O)c2c1 | n | n | n | n | 2.5 | n
Cc1cccc(OCCc2nnc(N)s2)c1C | n | n | n | n | n | n
Cn1c(SCC(=O)NCc2ccco2)nc2ccccc2c1=O | n | 25 | n | n | n | n
Cc1ccccc1Cn1cc(NC(=O)c2cc3nc(-c4ccco4)cc(C(F)(F)F)n3n2)cn1 | n | n | + | n | 3 | n
Cc1cccn2c(=O)c3cc(C(=O)N(C)C)n(C)c3nc12 | n | n | x | n | 4.9 | n
CCCCNC(=O)c1c(N)n(/N=C/c2cccnc2)c2nc3ccccc3nc12 | n | n | n | n | n | n
COc1nc(-c2ccccc2)ccc1-c1noc(-c2cccs2)n1 | n | n | n | n | 2.2 | n
COc1ccccc1-c1nnc(NC(=O)C(C)SC2=NCCS2)s1 (stereo not drawn) | n | n | n | n | n | n
CCCn1c(SCC(=O)NC)nnc1C(C)C | n | n | n | n | n | n
CC(C)Sc1nc2sc3c(c2c2nnc(SCC(=O)NCc4ccco4)n12)CCCC3 | n | n | n | n | n | n
CCOc1nc(-c2ccc(C)cc2)ccc1-c1noc(-c2cccnc2)n1 | n | n | n | n | 3 | n
CCn1c(SCC(=O)N2CCN(c3ccc(F)cc3)CC2)nnc1-c1ccncc1 | n | n | n | n | n | n
CCOC(=O)c1c(-c2ccc(OC)cc2)nc2nonc2c1N | n | n | n | n | n | n
S=c1[nH]nc(COc2ccc(Cl)cc2)o1 | n | n | n | n | n | n
CC(=O)Cc1nsc(NC(=O)c2ccc(COc3ccccc3)o2)n1 | n | n | n | n | n | n
CON(C)c1nc(OCCNC(=O)OCc2ccc(Cl)cc2Cl)nc(N(C)C)n1 | n | 25.0 | n | n | n | n
SMILES | MK inhibit | Spn PMK inh | Spn DPM-DC inh | NADH coupling | Fluor 339 460 | A340 absorber
O=C(O)c1cc(=O)c2c(OCC(O)COc3cccc4oc(C(=O)O)cc(=O)c34)cccc2o1 | n | n | n | n | n | n
CCOc1ccc(N=C(NC#N)SCC(=O)NC2CC2)cc1 | n | n | n | n | n | n
COC(=O)C1=CN(C2CC2)C=C(C(=O)OC)C1c1ccccc1OC | n | n | x | n | 3.8 | n
CN1CCN(S(=O)(=O)c2cccc(S(=O)(=O)c3ccc(Cl)c(Cl)c3)c2)CC1 | n | 25.0 | n | n | n | n
COc1cc(S(=O)(=O)N2CCN(C)CC2)ccc1Cl | n | n | n | n | n | n
COCC(=O)N(C)c1nnc(-c2cnc(C)cn2)s1 | n | 32 | n | n | n | n
CC1CCc2cc(F)ccc2N1C(=O)CSc1nnc(-c2cccs2)n1C (stereo not drawn) | n | n | n | n | n | n
O=C(Nc1c(C(=O)O)oc2ccc(Br)cc12)c1ccccc1 | n | n | n | n | n | n
